# Assay results as given in PubChem BioAssay (Tox21).
# Results filed as inconclusive are left out. Entries that show only a call come without a potency. The source made the active and inactive calls. Unless noted, the call rests on the fitted dose curve.
# How the values were obtained:
# [1] = Nuclear factor erythroid 2-related factor 2/antioxidant responsive element (Nrf2/ARE) small molecule agonists: qHTS cell viability counter screen in human keratinocytes (AID 1919968; active means well fitted curve in the direction sought with a large enough effect in the repeat runs; an effect the other way counts as inactive or inconclusive; further: nearly all actives have a fitted effect of over 55% in size; further: potency means the concentration at half of the fitted maximal effect)
# Procedure, shortened: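 Cells of the KeratinoSens line were plated at 1,500 per well and left for 5 h before compound transfer from DMSO stocks. After a 23 h incubation (37 C, 5% CO2), CellTiter-Fluor was added. Signal was taken as fluorescence intensity 1 h later.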
# [2] = Nuclear factor erythroid 2-related factor 2/antioxidant responsive element (Nrf2/ARE) small molecule agonists: luciferase reporter gene qHTS assay in human keratinocytes (AID 1919969); further: nearly all actives have a fitted effect of over 35% in size; further: potency means the concentration at half of the fitted maximal effect
# [3] = target: Gonadotropin-releasing hormone receptor (Homo sapiens) (UniProt P30968); experiment: Human gonadotropin-releasing hormone receptor (GnRHR) small molecule agonists, calcium flux assay in GnRHR-HEK293 cells (AID 1920063); further: nearly all actives have a fitted effect of over 35% in size; further: potency means the concentration at half of the fitted maximal effect
# Chain of Gonadotropin-releasing hormone receptor (Homo sapiens) (P30968 whole entry, looked up): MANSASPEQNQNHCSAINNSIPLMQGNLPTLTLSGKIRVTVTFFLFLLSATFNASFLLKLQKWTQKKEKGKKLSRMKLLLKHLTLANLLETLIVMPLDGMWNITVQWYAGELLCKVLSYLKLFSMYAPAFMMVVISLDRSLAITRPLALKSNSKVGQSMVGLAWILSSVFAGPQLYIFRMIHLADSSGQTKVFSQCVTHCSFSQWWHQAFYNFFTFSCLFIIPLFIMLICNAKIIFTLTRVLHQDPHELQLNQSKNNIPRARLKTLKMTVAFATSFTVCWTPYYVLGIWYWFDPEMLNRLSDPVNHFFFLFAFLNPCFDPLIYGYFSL
# Procedure, shortened: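 Compounds dissolved in DMSO are pin-transferred onto dye-loaded GnRHR-HEK293 cells, which were seeded 18 h before at 37 C/5% CO2. Calcium signal is read as fluorescence intensity at 1 s intervals for 3 min.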
# [4] = target: KiSS-1 receptor (Homo sapiens) (UniProt Q969F8); experiment: Human kisspeptin (KISS1R) small molecule agonists, calcium flux assay in KISS1R-HEK293 cells (AID 1920064; active means well fitted curve in the direction sought with a large enough effect in the repeat runs; an effect the other way counts as inactive or inconclusive)
# Chain of KiSS-1 receptor (Homo sapiens) (Q969F8 whole entry, looked up): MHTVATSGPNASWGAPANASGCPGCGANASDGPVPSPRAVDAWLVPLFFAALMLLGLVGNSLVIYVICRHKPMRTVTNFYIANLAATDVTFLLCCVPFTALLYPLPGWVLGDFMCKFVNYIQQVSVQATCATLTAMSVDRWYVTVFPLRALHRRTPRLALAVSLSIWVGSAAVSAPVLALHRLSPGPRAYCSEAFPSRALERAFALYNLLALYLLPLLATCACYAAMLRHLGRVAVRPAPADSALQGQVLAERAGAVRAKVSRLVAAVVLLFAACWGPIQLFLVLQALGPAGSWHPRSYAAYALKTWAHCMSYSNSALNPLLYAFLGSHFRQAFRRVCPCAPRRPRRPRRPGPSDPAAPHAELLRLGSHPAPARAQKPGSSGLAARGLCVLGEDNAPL
# Procedure, shortened: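 Cell line: HEK293, stable human KISS1R. Dye loading 1 h at 37 C after 18 h culture. Read: kinetic fluorescence, 480/540 nm, 3 min at 1 s intervals.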
# [5] = p53 small molecule agonists, cell-based qHTS assay with human liver microsomes (AID 1963577);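 further: p53 response element beta-lactamase reporter cells with liver microsomes plus NADPH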
# Procedure, shortened: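 Steps: plate p53RE-bla cells, incubate 5 h at 37 C; add compound in DMSO; add microsomes (0.5 mg/mL final) and NADPH (0.5 mg/mL final); incubate 16 h at 37 C; add LiveBLAzer, 2 h RT; read fluorescence.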
# [6] = p53 small molecule agonists, cell-based qHTS assay with rat liver microsomes (AID 1963578)
# Procedure, shortened: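 Metabolic activation is supplied by rat liver microsomes with NADPH (each 0.5 mg/mL final). p53RE-bla cells incubate with compound 16 h at 37 C; reporter activity is measured by LiveBLAzer fluorescence.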
# [7] = p53 small molecule agonists, cell-based qHTS assay with human liver microsomes: qHTS cell viability counter screen (AID 1963579); further: nearly all actives have a fitted effect of over 45% in size; further: potency means the concentration at half of the fitted maximal effect
# Procedure, shortened: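 After the 460/530 nm beta-lactamase read, CellTiter-Glo was added to the same wells and luminescence measured after 30 min at room temperature, giving viability of p53RE-bla cells treated 16 h with compounds plus microsomes and NADPH.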
# [8] = p53 small molecule agonists, cell-based qHTS assay with rat liver microsomes: qHTS cell viability counter screen (AID 1963580); further: nearly all actives have a fitted effect of over 45% in size; further: potency means the concentration at half of the fitted maximal effect
# Procedure, shortened: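 Cytotoxicity counter screen: intracellular ATP measured by CellTiter-Glo luminescence in the same wells as the beta-lactamase reporter read, on HCT-116 p53RE-bla cells exposed 16 h at 37 C to compounds with rat liver microsomes and NADPH, each 0.5 mg/mL final.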
# [9] = p53 small molecule agonists, cell-based qHTS assay: qHTS cell viability counter screen (AID 1963581); further: nearly all actives have a fitted effect of over 45% in size; further: potency means the concentration at half of the fitted maximal effect
# Procedure, shortened: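 ATP content measured by luminescence in HCT-116 p53RE-bla cells treated 16 h at 37 C, same wells as the reporter screen.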
# [10] = target: 5-hydroxytryptamine receptor 2A (Homo sapiens) (UniProt P28223); experiment: 5-hydroxytryptamine receptor 2A (HTR2A) small molecule antagonists, cell-based qHTS assay (AID 1963586); further: nearly all actives have a fitted effect of over 45% in size
# Chain of 5-hydroxytryptamine receptor 2A (Homo sapiens) (P28223 whole entry, looked up): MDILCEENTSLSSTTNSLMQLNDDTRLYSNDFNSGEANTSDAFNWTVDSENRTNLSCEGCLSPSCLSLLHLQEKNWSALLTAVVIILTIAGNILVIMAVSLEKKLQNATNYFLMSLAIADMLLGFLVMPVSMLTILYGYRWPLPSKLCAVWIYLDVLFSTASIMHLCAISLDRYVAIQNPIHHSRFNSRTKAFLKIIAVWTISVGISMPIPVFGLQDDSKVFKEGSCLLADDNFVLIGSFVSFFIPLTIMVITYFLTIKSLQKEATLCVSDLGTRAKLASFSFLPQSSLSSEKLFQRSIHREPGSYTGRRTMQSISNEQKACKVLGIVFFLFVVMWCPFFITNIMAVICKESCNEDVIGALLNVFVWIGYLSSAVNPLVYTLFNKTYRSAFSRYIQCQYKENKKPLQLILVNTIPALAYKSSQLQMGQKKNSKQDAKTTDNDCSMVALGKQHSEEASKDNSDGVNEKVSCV
# Procedure, shortened: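 CHO cells stably expressing human HTR2A were plated for 18 h at 37 C, then loaded with calcium dye for 1 h. Compounds were preincubated 5 min at room temperature before DOI (4 nM solution) was added. Kinetic fluorescence was read for 3 min.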
# [11] = target: Muscarinic acetylcholine receptor M1 (Homo sapiens) (UniProt P11229); experiment: Cholinergic receptor muscarinic 1 (CHRM1) small molecule antagonists, cell-based qHTS assay (AID 1963588); further: nearly all actives have a fitted effect of over 40% in size; further: potency means the concentration at half of the fitted maximal effect
# Chain of Muscarinic acetylcholine receptor M1 (Homo sapiens) (P11229 whole entry, looked up): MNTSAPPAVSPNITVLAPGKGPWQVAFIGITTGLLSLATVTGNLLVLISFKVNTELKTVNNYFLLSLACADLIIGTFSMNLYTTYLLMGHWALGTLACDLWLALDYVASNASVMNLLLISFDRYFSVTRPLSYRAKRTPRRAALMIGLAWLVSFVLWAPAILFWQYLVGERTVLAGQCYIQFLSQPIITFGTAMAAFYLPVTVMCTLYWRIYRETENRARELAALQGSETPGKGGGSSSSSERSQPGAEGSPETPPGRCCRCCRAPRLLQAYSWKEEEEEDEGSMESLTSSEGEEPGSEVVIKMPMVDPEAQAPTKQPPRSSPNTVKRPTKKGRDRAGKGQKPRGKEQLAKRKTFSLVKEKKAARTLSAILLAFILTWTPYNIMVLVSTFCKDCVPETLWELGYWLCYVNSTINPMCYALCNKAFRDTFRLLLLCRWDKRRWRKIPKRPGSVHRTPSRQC
# Procedure, shortened: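 Compounds were tested at 15 concentrations in three independent runs. Dye-loaded CHRM1-CHO cells were exposed 5 min at room temperature before stimulation by acetylcholine added at 50nM. Intracellular calcium was read kinetically on FDSS for 3 min.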
# [12] = target: Muscarinic acetylcholine receptor M1 (Homo sapiens) (UniProt P11229); experiment: Cholinergic receptor muscarinic 1 (CHRM1) small molecule agonists, cell-based qHTS assay (AID 1963589); further: nearly all actives have a fitted effect of over 35% in size; further: potency means the concentration at half of the fitted maximal effect
# Procedure, shortened: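 Homogeneous fluorescence calcium flux, agonist mode. Human M1-expressing CHO cells; compound dosed at 15 concentrations, three independent runs; signal sampled every 1 sec.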
# [13] = target: Beta-2 adrenergic receptor (Homo sapiens) (UniProt P07550); experiment: Adrenergic beta2 receptor (ADRB2) small molecule antagonists, cell-based qHTS assay (AID 1963592); further: nearly all actives have a fitted effect of over 50% in size; further: potency means the concentration at half of the fitted maximal effect
# Chain of Beta-2 adrenergic receptor (Homo sapiens) (P07550 whole entry, looked up): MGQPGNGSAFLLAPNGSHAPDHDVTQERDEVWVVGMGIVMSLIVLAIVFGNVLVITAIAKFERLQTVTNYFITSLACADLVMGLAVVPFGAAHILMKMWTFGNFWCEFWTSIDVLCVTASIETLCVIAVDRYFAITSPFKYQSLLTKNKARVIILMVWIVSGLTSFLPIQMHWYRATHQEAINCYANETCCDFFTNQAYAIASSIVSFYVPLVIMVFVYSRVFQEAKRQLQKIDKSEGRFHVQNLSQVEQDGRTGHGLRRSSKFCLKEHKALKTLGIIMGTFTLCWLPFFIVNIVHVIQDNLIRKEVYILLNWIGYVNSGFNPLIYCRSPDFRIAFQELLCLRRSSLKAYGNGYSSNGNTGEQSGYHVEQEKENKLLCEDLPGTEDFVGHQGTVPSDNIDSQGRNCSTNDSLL
# Procedure, shortened: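 Assay format: CHO-ADRB2 cells, 18-20hr seeding at 37C/5% CO2, then compound plus 1nM isoproterenol agonist mix for 0.5hr RT. Homogeneous time-resolved fluorescence cAMP detection after 1hr, expressed as 665/615 nm ratio.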
# [14] = target: D(2) dopamine receptor (Homo sapiens) (UniProt P14416); experiment: Dopamine D2 receptor (DRD2) small molecule agonists, cell-based qHTS assay (AID 1963594); further: nearly all actives have a fitted effect of over 35% in size
# Chain of D(2) dopamine receptor (Homo sapiens) (P14416 whole entry, looked up): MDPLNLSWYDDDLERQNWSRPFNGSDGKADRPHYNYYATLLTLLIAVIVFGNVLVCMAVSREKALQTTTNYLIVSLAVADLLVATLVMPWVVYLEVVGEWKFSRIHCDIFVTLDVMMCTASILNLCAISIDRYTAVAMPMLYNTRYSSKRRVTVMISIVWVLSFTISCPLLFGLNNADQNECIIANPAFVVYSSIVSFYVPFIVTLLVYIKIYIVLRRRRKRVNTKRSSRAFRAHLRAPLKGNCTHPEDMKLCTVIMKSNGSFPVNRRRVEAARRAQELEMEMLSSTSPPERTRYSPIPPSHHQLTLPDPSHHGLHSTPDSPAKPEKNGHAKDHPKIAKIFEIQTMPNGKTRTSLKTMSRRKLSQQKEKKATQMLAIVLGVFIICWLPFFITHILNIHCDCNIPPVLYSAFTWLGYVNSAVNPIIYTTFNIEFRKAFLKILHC
# Procedure, shortened: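 HEK293 cells stably expressing human DRD2, pre-treated with PDE inhibitor Ro20-1724 (0.1 mM final) and compound 10 min at room temperature, then stimulated with NKH477 (200nM […]) for 30 min. cAMP read by HTRF (665/620 nm).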
# [15] = target: D(2) dopamine receptor (Homo sapiens) (UniProt P14416); experiment: Dopamine D2 receptor (DRD2) small molecule antagonists, cell-based qHTS assay (AID 1963595; active means well fitted inhibition curve with a large enough effect in the signal ratio in the repeat runs, with a control signal flat; the % refers to the signal ratio; further: potency means the concentration at half of the fitted maximal effect)
# Procedure, shortened: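 Antagonism was scored as restored cAMP in HEK293-DRD2 cells. These cells were stimulated with 200 nM NKH477 and 12 nM quinpirole for 30 min at room temperature, in the presence of 0.1 mM Ro20-1724.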
# [16] = p53 small molecule agonists, cell-based qHTS assay (AID 1963582; active means well fitted activation curve with a large enough effect in the signal ratio in the repeat runs, not every such curve was filed as active; the % refers to the signal ratio)
# Procedure, shortened: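 16 h compound exposure (37 C) of p53 response element–bla cells, preceded by 5 h recovery at 37 C/5% CO2; read-out via LiveBLAzer B/G FRET substrate, 2 h RT, fluorescence intensity.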
# [17] = target: 5-hydroxytryptamine receptor 2A (Homo sapiens) (UniProt P28223); experiment: 5-hydroxytryptamine receptor 2A (HTR2A) small molecule agonists, cell-based qHTS assay (AID 1963587); further: nearly all actives have a fitted effect of over 30% in size; further: potency means the concentration at half of the fitted maximal effect
# Procedure, shortened: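 CHO cells stably expressing human HTR2A, plated 18 h, loaded with calcium dye 1 h at 37 C. Agonist mode: compounds added and intracellular calcium fluorescence recorded kinetically for 2 min at 1 sec intervals.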
# [18] = cAMP Responsive Elements (CRE) small molecule agonists, cell-based qHTS assay (AID 1963590)
# Procedure, shortened: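 HEK 293T cells stably bearing CRE-bla were plated at 2,000 cells per well and rested 18 h. Compounds, positive controls or DMSO were added for 3 h at 37 C. LiveBLAzer B/G substrate was then loaded for 2 h at room temperature.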
# [19] = cAMP Responsive Elements (CRE) small molecule antagonists, cell-based qHTS assay (AID 1963591; active means well fitted inhibition curve with a large enough effect in the signal ratio in the repeat runs, not every such curve was filed as active; the % refers to the signal ratio)
# Procedure, shortened: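 First, CRE-bla HEK293T cells settled 18 h at 37 C. Next, compound and 0.25 uM final NKH477 were applied for 3 h. Last, LiveBLAzer B/G substrate was loaded for 2 h at room temperature.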
# [20] = G protein-coupled receptor (GPCR) small molecule agonists, calcium flux assay: HEK293 wild type cell line counter screen (AID 1920065)
# Procedure, shortened: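 Tox21 10K compounds, 15 concentrations each in triplicate, pin-transferred in DMSO onto dye-loaded cells; kinetic read at 480/540 nm for 3 min, 1 s intervals.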
SMILES,Potency [1],Potency [2],Potency [3],Potency [4],Potency [5],Potency [6],Potency [7],Potency [8],Potency [9],Potency [10],Potency [11],Potency [12],Potency [13],Potency [14],Potency [15],Potency [16],Potency [17],Potency [18],Potency [19],Potency [20]
c1ccc2c(c1)Sc1ccccc1N2CC1CN2CCC1CC2 (stereo not given),33.5 µM (active),inactive,inactive,inactive,inactive,inactive,inactive,inactive,inactive,inactive,inactive,inactive,inactive,inactive,inactive,,,,,
CC(Cc1ccccc1)NCCn1cnc2c1c(=O)n(C)c(=O)n2C (stereo not given),inactive,inactive,inactive,inactive,inactive,,inactive,inactive,inactive,inactive,,inactive,inactive,inactive,inactive,inactive,inactive,inactive,inactive,
Oc1cccc(-c2ccccc2)c1,inactive,inactive,inactive,inactive,inactive,inactive,inactive,,inactive,inactive,inactive,inactive,,,inactive,inactive,inactive,inactive,inactive,
c1ccc(Nc2ccc(Nc3ccccc3)cc2)cc1,inactive,27.2 µM (active),inactive,inactive,,,inactive,inactive,,,,,inactive,,inactive,,,inactive,inactive,
CC[C@H](C)[C@H]1O[C@]2(C=C[C@@H]1C)C[C@@H]1C[C@@H](C/C=C(\C)[C@@H](O[C@H]3C[C@H](OC)[C@@H](O[C@H]4C[C@H](OC)[C@@H](NC)[C@H](C)O4)[C@H](C)O3)[C@@H](C)/C=C/C=C3\CO[C@@H]4[C@H](O)C(C)=C[C@@H](C(=O)O1)[C@]34O)O2,9.69 µM (active),inactive,11 µM (active),,inactive,inactive,28.9 µM (active),14.5 µM (active),10.2 µM (active),,23.7 µM (active),38.9 µM (active),43.3 µM (active),inactive,13.7 µM (active),,38.9 µM (active),,,inactive
O=CC(Br)(Br)Br,8.61 µM (active),3.05 µM (active),inactive,,inactive,inactive,,,inactive,inactive,inactive,inactive,,inactive,,,,inactive,,inactive
O=C(O)[C@H](O)[C@@H](O)C(=O)O,inactive,inactive,inactive,,,,,inactive,inactive,inactive,inactive,inactive,inactive,inactive,inactive,,inactive,inactive,inactive,inactive
CC(C)(C)C(O)C(Oc1ccc(Cl)cc1)n1cncn1 (stereo not given),inactive,68.6 µM (active),inactive,,,inactive,inactive,,inactive,,,,,,inactive,inactive,inactive,inactive,,
CCOC(=O)/C=C(C)/C=C/C[C@@H](C)CCCC(C)C,inactive,68.6 µM (active),inactive,,inactive,inactive,,inactive,inactive,,inactive,inactive,inactive,inactive,inactive,inactive,inactive,inactive,inactive,inactive
ClC(Cl)Br,inactive,inactive,inactive,,,,inactive,inactive,inactive,inactive,inactive,inactive,inactive,inactive,inactive,,,inactive,inactive,inactive
O=C(O)C(F)(F)C(F)(F)C(F)(F)C(F)(F)C(F)(F)F,inactive,inactive,inactive,,inactive,,inactive,inactive,inactive,inactive,,inactive,inactive,inactive,inactive,inactive,inactive,inactive,inactive,
O=C(Cl)c1ccccc1F,inactive,inactive,inactive,,inactive,inactive,,inactive,,inactive,inactive,inactive,inactive,inactive,inactive,inactive,inactive,inactive,inactive,inactive
